BRCA1 expr act: activators of BRCA1 expression; MCF7-BRCA1-FFLuc reporter, luminescence, 48 h; response scale: scaled: vehicle 0%, 10 µM genistein 100%; Potency, µM (highest dose often 46.1 µM), for inactives: top-dose activation, usual class: activators; actives 1.1% (n = 380,000); note: nearly all actives have a fitted effect of over 80% in size
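Using MCF7 cells harboring a BRCA1 firefly luciferase reporter, plated 2 h before compound pinning, the screen measured luminescence after 48 h incubation. Responses were normalized to DMSO and 10 microM genistein, then fitted for concentration-effect.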
VDR inh: vitamin D3 receptor (human) inhibition; actives 0.93% (n = 400,000); VDR-SRC2-3 peptide fluorescence polarization, 2 h; P11473; Potency, µM, without a hit: max response, negative = inhibition, usual class: inhibitors; note: % is set by controls: 0 for no effect and ±100 for the full control effect
Target sequence (P11473 whole entry, looked up): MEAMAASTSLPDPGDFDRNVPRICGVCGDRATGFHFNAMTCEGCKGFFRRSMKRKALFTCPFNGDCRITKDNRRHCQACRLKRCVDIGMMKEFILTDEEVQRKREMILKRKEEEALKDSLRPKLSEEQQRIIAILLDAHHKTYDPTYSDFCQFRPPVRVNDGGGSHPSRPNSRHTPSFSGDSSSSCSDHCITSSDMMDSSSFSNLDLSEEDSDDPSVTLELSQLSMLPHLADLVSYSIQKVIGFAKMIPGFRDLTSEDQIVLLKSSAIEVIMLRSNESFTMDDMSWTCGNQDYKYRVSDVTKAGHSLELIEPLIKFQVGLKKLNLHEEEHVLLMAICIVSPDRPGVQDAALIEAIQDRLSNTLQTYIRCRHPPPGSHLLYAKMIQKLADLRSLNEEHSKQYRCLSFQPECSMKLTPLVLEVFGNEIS
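Inhibition of the VDR/SRC2-3 peptide interaction is quantified by fluorescence polarization. Compounds (23 nl, pintool) incubate with the reagents for 2 hours at ambient room temperature.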
Tb PFK inh: blocks T. brucei phosphofructokinase; O15648; T. brucei PFK, ADP-Glo luminescence; Potency, µM (series often up to 57.5 µM), without a hit: at the top dose activity, negative = inhibition, most hits filed as inhibitors; actives 0.17% (n = 330,000);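 note: 0% = uninhibited 1x PFK enzyme wells and -100% = no-enzyme wells; nearly all actives have a fitted effect of over 60% in size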
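ADP-Glo luminescence quantified ADP after 45 min at room temperature, with 1.25 nM T. brucei PFK, 0.1 mM ATP and 0.5 mM fructose-6-phosphate in pH 8.0 TEA buffer. qHTS titrations up to 57 µM; curves classified by quality.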
PLK1 PBD block: blocks phosphopeptide binding to human PLK1 polo-box domain. P53350. Plk1 PBD binding of FITC phosphopeptide, fluorescence polarization. Potency, µM, for inactives: max response, negative = inhibition, usual class: inhibitors. actives 2.8% (n = 360,000). AID 720504; note: series mostly up to about 57 µM; % is set by controls: 0 for no effect and ±100 for the full control effect; nearly all actives have a fitted effect of over 65% in size
* = called active by the depositor; ? = inconclusive; . = not tested or not shown. A selection: hits, their analogues and other compounds. The true share with any hit is near 3.9%. Calls come from the whole dose curve; as a rule, active = well fitted curve in the direction sought with a large enough effect; inconclusive = small, poorly fitted or top-dose-only effect, or another doubt; inactive = no such curve, though single readings can be large; an effect the other way counts as inactive or inconclusive. Potency is the fitted concentration of half-maximal effect.

SMILES	BRCA1 expr act	VDR inh	Tb PFK inh	PLK1 PBD block
COc1ccc(S(=O)(=O)Nc2cc(-c3cn4cccc(C)c4n3)ccc2C)cc1C	.	1.8%	.	.
Cc1cc(Oc2ccc(Cl)cc2Cl)nc(C#N)n1	-9.5%	.	.	.
CN(C)C(=O)c1ccc(NC(=O)c2cc(-n3cnnc3)ccc2Cl)cc1	0.9%	?	-0.1%	16.8µM*
CCCCc1nc2cc(C(=O)N3CCCC3)ccc2o1	8.91µM*	4.4%	-5.0%	-1.4%
CCC(C)n1c(OC)nc2c1c(=O)n(C)c(=O)n2C (stereo not given)	-11.5%	?	-0.5%	2.67µM*
Cc1nnc(N2C(=O)C(O)=C(C(=O)c3ccco3)C2c2cccc([N+](=O)[O-])c2)s1 (stereo not given)	-7.0%	-13.1%	-1.2%	-6.5%
O=C(CCc1ccccc1)NCCC1=CCCCC1	11.2µM*	5.7%	?	-5.8%
CCOC(=O)c1c(C)oc2c1c(CN1CCN(CCO)CC1)c(O)c1ccccc12	?	?	-6.4%	1.68µM*
Cc1ccc(NC(=O)c2ccc(Cn3cc(Cl)cn3)o2)c(C)c1	.	.	0.6%	.
CCc1nc2ccc(C(=O)N3CCN(S(=O)(=O)CC)CC3)cn2c1N(C)Cc1cccs1	6.8%	.	.	-14.4%
NC(=O)c1ccc(NC(=O)COC(=O)CCC(=O)c2ccc(Cl)cc2)cc1	-2.0%	-12.2%	2.3%	23.8µM*
O=C(Nc1ccccc1)c1cc(C2CCCCN2S(=O)(=O)c2ccccc2)on1 (stereo not given)	72.0%	.	.	4.0%
COc1ccccc1NC(=O)c1cc2cc(Br)ccc2oc1=N	14.5%	89.1µM*	1.6%	-8.5%
COc1ccc(-n2ncc3c2CC(C)(C)CC3NC(=O)c2c(C)cc(=O)oc2C)cc1 (stereo not given)	4.3%	?	1.6%	23.8µM*
CCNc1nc(NCC)n2c(SCC(=O)Nc3ccc(Br)cc3F)nnc2n1	-17.7%	70.8µM*	?	13.4µM*
CCN1CCN(c2ccc(NC(=O)c3ccc(C#N)cc3F)cc2Cl)CC1	-2.1%	-5.0%	0.5%	-9.1%
NC(=O)Cn1cnc2c(nnn2-c2ccc(F)cc2)c1=O	0.0%	-18.0%	7.1%	26.7µM*
CCc1nc(SCc2ccccc2C#N)n[nH]1	1.8%	-6.9%	0.7%	-8.9%
Cn1c(NCc2ccccc2Cl)nc2ccccc21	3.55µM*	-28.5%	.	-7.7%
COc1cccc(NC(=O)CNC(=O)Cn2c(C)cc3ccccc3c2=O)c1	1.9%	-11.7%	.	.
